Sampled rows, rich in hits. Any-hit rate of the full collection: about 6.6%.
HT1080 IDH1KD tx – qHTS for induction of synthetic lethality in tumor cells producing 2HG: qHTS for the HT-1080-IDH1KD cell line. AID 686971, 2013. actives 2% (n = 360,000). HT-1080 IDH1 knockdown viability, ATP luminescence, 48 h. Potency, µM (top dose mostly 46.1 µM), for inactives: at the top dose activity, negative = toxicity, hits mostly cytotoxic;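 note: 0% = DMSO wells and -100% = cell-free medium wells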
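Knockdown cells (IDH1KD HT-1080) received compounds 2 h after plating at 750 cells/well and were kept 48 h at 37 °C in 5% FBS RPMI. A CellTiter-Glo luminescence read gave % activity for curve fitting.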
KB-3-1 tox – qHTS assay for MDR1-selective chemotherapeutics: Primary screen using the parental adenocarcinoma cell KB-3-1; KB-3-1 viability, CellTiter-Glo ATP luminescence, 72 h; Potency, µM (doses to about 46.1 µM), usual class: cytotoxic; actives 1.4% (n = 400,000); AID 1347075, 2019; note: % is set by controls: 0 for no effect and ±100 for the full control effect; nearly all actives have a fitted effect of over 60% in size
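Multi-concentration cytotoxicity screen in KB-3-1 cells grown in DMEM lacking phenol red with 10% FBS. After 72 h at 37 °C with compound, ATP-dependent luminescence was recorded.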
KB-V1 MDR tox – qHTS assay for MDR1-selective chemotherapeutics: Primary screen using the drug-selected MDR subline cells KB-V1; actives 3.4% (n = 400,000); KB-V1 MDR cells viability, CellTiter-Glo, 72 h; Potency, µM (doses to about 46.1 µM), most hits filed as cytotoxic; note: % is set by controls: 0 for no effect and ±100 for the full control effect; nearly all actives have a fitted effect of over 60% in size
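Compound-treated KB-V1 multidrug-resistant cells, 72 h, 37 degrees C; viability by CellTiter-Glo. Fitted qHTS curves give the values.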
HT1080-NT tox – qHTS for induction of synthetic lethality in tumor cells producing 2HG: qHTS for the HT-1080-NT fibrosarcoma cell line; HT-1080-NT fibrosarcoma viability, CellTiter-Glo ATP luminescence, 48 h; Potency, µM (highest dose often 46.1 µM), without a hit: top-dose activity, negative = less viability, usual class: cytotoxic; actives 1.6% (n = 360,000); AID 686970, 2013;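 note: NT is the 2HG producing partner of a matched IDH1 knockdown line; 0% = DMSO-treated cells and -100% = media-only wells without cells; nearly all actives have a fitted effect of over 55% in size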
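HT-1080-NT; 750 cells/well; 5% FBS RPMI; 48 h compound, 37 degrees C; CellTiter-Glo luminescence; curve fitting and curve-class assignment.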
HepG2 viability – qHTS for Inhibitors of TGF-b: Cytotox Counterscreen; HepG2 CAGA-GFP viability, ATP luminescence, 18 h; actives 0.76% (n = 410,000); Potency, µM (series often up to 46.1 µM), without a hit: at the top dose activity change, negative = cytotoxicity, actives largely listed as cytotoxic; AID 588856, 2011
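CellTiter-Glo luminescence gave cytotoxicity after 18 hours at 37 degrees C. The cells were HepG2 CAGA-GFP in 1% FBS DMEM, stimulated with 500 pg/mL TGF-beta after compound addition. %Activity was normalised to no-cell wells (complete cell-killing) and DMSO (no toxicity), and curves were fitted and classified.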
TGFb SMAD3 inh – qHTS for Inhibitors of TGF-b; HepG2 CAGA-GFP TGF-b/SMAD3 reporter, GFP fluorescence, 18 h; TGF-beta stimulated, 500 pg/mL final; actives 1.2% (n = 410,000); Potency, µM (titrated, usually from 46.1 µM), for the others: top-dose activity, negative = inhibition, actives largely listed as inhibitors; note: % is set by controls: 0 for no effect and ±100 for the full control effect; nearly all actives have a fitted effect of over 65% in size
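Inhibition of TGF-beta-driven CAGA-GFP reporter expression in HEPG2 cells is measured by cellular GFP fluorescence after 18 h stimulation with 500 pg/mL recombinant TGF-beta in 1% FBS medium at 37 degrees C.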
The depositor's hits bear a star; i = inactive; ? = inconclusive; nt = no result shown; [ ] = remark or other dose. Calls come from the whole dose curve; as a rule, active = well fitted curve in the direction sought with a large enough effect; inconclusive = small, poorly fitted or top-dose-only effect, or another doubt; inactive = no such curve, though single readings can be large; an effect the other way counts as inactive or inconclusive. Potency is the fitted concentration of half-maximal effect.

SMILES	HT1080 IDH1KD tx	KB-3-1 tox	KB-V1 MDR tox	HT1080-NT tox	HepG2 viability	TGFb SMAD3 inh
NC(Cc1ccc(Cl)cc1)c1csc(Nc2ncccn2)n1 (stereo unspecified)	5.8µM*	?	?	18µM*	-43%	?
Oc1ccc(O)c2c1C1(Cl)C(Cl)=C(Cl)C2(Cl)C1(Cl)Cl	23µM*	i	i	?	i	?
COC1C(O)C(C)OC(OC2CCC3(C)C(CCC4C3C(O)CC3(C)C(C5=CC(=O)OC5)CCC43O)C2)C1O (stereo unspecified)	0.82µM*	0.21µM*	0.18µM*	1.5µM*	-38%	2µM*
O=C(Nc1ccc(OC(F)(F)F)cc1)C1CCN(S(=O)(=O)c2cccs2)CC1	nt	21µM*	i	nt	-22%	?
COCCNC(=O)c1c(NC(=O)c2ccc(Br)o2)n(Cc2ccccc2)c2nc3ccccc3nc12	0%	i	12µM*	3%	-8%	0%
CCOC(=O)Cn1cc(C=C2C(=O)N(C)C(=O)N(C)C2=O)c2ccccc21	6%	i	i	7%	-42%	7.1µM*
COc1ccccc1OP(=O)(Nc1ccc(Br)cc1)Oc1ccccc1OC	-12%	?	i	2%	-79%	16µM*
Cn1c(O)c(C=Nc2ccccc2)c(=O)n(C)c1=O	-7%	i	i	2%	-15%	5%
CCCCc1nc2ccccc2c(=O)n1-c1ccc(Cl)cc1[N+](=O)[O-]	?	i	4.1µM*	6%	-2%	-15%
CCOP(=O)(OCC)C(NC(=O)c1cccc([N+](=O)[O-])c1)C(Cl)(Cl)Cl (stereo unspecified)	7%	i	i	6%	5%	0%
CC1=C(C)[N+](=O)C2(O)CCCCC2(C)N1[O-] (stereo unspecified)	13%	i	i	9%	2%	?
CCS(=O)(=O)N1CCCC(C(=O)N2CCC3(CC2)OCCO3)C1 (stereo unspecified)	12%	i	i	25%	2%	5%
CCOc1ccc(CCNC(=O)c2cnc3sc(N4CCCC4)nn3c2=O)cc1	nt	nt	nt	nt	-8%	?
c1ccc(CNC2CCCCCCC2)cc1 (tested in a mixture with another compound)	-7%	i	23µM*	-7%	-16%	-1%
CC1Oc2cc3c(-c4c(O)cc(O)c5c(O)c6c(cc45)OC(C)C(C)C6=O)c(O)cc(O)c3c(O)c2C(=O)C1C (stereo unspecified)	8.2µM*	?	?	4.6µM*	11µM*	14µM*
C[C@]12CC[C@H](O)C[C@H]1CC[C@@H]1[C@@H]2C[C@@H](O)[C@]2(C)[C@@H](C3=CC(=O)OC3)CC[C@]12O	0.82µM*	1.3µM*	1.6µM*	2.1µM*	-56%	10µM*
Cc1nc2cc(C(F)(F)F)ccc2n1C1CCN(Cc2nnnn2Cc2cccs2)CC1	-23%	i	?	-12%	-24%	-3%
Cc1ccc(-n2c(O)c(/C=N/Nc3ccccc3)c(=O)[nH]c2=O)cc1C	6.5µM*	i	?	?	2%	9%
CCOc1ccc(NC(=O)Cn2c(=O)oc3cc(S(=O)(=O)N4CCC(C)CC4)ccc32)cc1	nt	i	i	nt	-47%	?
O=C(NCCCl)Nc1ccccc1NS(=O)(=O)c1cccs1	4%	i	i	8%	-14%	?
CC1CCOC(=O)C=CC=CC(=O)OC2CC3OC4C5OC5(C)C(O)CC4(COC(=O)C1O)C2(C)C31CO1 (stereo unspecified)	nt	0.21µM*	5.8µM*	?	11%	0.28µM*
CCOc1ccc2nc(NC(=O)c3cccn(Cc4ccccc4)c3=O)sc2c1	nt	i	i	nt	-10%	?
Cc1cc2ccccc2n1-c1ccc(C(=O)N2CCC(C(=O)NCc3ccc(Cl)cc3)CC2)s1	nt	nt	nt	nt	-27%	?
CCOC(=O)c1ccccc1OC(=O)NNc1ccccc1	12µM*	12µM*	i	5.8µM*	3%	4%
c1ccc2c(CN3CCCCC3)c[nH]c2c1	-4%	i	i	-1%	-29%	0%
SMILES	HT1080 IDH1KD tx	KB-3-1 tox	KB-V1 MDR tox	HT1080-NT tox	HepG2 viability	TGFb SMAD3 inh
CC1=CC2OC3CC4OC(=O)C=CC=CC(C(C)O)OCC(O)C5(C)OC5C(=O)OCC2(CC1O)C4(C)C31CO1 (stereo unspecified)	nt	0.015µM*	?	0.37µM*	-7%	0.16µM*
CN(Cc1ccc(OC(F)F)cc1)Cc1nc2c(Br)cc(Br)cc2c(=O)[nH]1	3%	i	i	4%	-32%	?
C=C1C(=O)OC2C1CCC(C)C1(O)C=CC(=O)C21C (stereo unspecified)	?	?	?	?	-35%	?
O=C1NC(=O)C(=Cc2cn(CCOc3ccc4c(c3)OCO4)c3ccccc23)C(=O)N1	-8%[9.24 µM]	21µM*	?	-3%	-16%	?
COc1ccc(OC(=O)N2C/C(=C/c3ccccc3)C(=O)/C(=C\c3ccccc3)C2)cc1	8.2µM*	?	?	10µM*	-5%	?
Cc1ccc(NC(=O)c2cc(-c3cc(Cl)ccc3C)n[nH]2)cc1NS(C)(=O)=O	?	i	i	?	-32%	-10%
CCc1ccc(CNC(=O)C2CCN(C(=O)c3ccc(-n4c(C)cc5ccccc54)s3)CC2)cc1	nt	?	i	nt	-27%	?
Cc1cc(/C=C2\C(=O)NC(=O)N(c3ccc(Cl)cc3)C2=O)c(C)n1-c1sc2c(c1C#N)CCCC2	?	i	i	-14%	-47%	3.5µM*
COC1/C=C/C=C(\C)Cc2cc(O)c(Cl)c(c2)N(C)C(=O)CC(OC(=O)C(C)C)C2(C)OC2C(C)C2CC1(O)NC(=O)O2 (stereo unspecified)	?	?	0.73µM*	0.0092µM*	-5%	?
O=Cc1cn(Cc2ccc(Br)cc2)c2ccccc12	-12%	10µM*	?	-15%	-46%	1µM*
CSCCC(c1nnnn1C1CCCC1)N1CCC(n2c(=O)[nH]c3ccccc32)CC1 (stereo unspecified)	1%	i	23µM*	3%	10%	1%
CCOC(=O)[C@]12Cc3cc(OC)ccc3[C@H]1N(CC(=O)OC)C(=O)c1cc(OC)ccc12	?	4.6µM*	?	?	nt	nt
Oc1ccc(Cl)cc1Sc1cc(Cl)ccc1O	21µM*	?	?	21µM*	-124%	8.9µM*
CCC(C)(C)NC(=O)Cn1c(-c2ccc(C)cc2)noc1=O	2%	i	i	11%	72%	31%
